Experiment [1] is described as follows: small molecules captured by biotinylated probe aFSTL3 – biochemical, small-molecule microarray, fluorescence 635/667, stem cell growth factor project, primary screen (AID 1064).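 Note: measures binding of the biotinylated anti-FSTL3 antibody to printed compounds.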 The note with it: higher = more signal.
A short description of experiment [2]: binders from COS7 lysate, DM2A8 probe, primary screen, torsin A project, cell lysate, small-molecule microarray, fluorescence 635/667 (AID 1065). The note with it: higher = more signal, COS7 lysate expressing mutant human TOR1A.
Experiment [3] is described as follows: small molecules captured by biotinylated probe aFGF2 – biochemical, small-molecule microarray, fluorescence 635/667, stem cell growth factor project, primary screen (AID 1067).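 Note: measures binding of biotinylated aFGF2 protein to printed compounds on slides; z-score merges feature fluorescence and signal-to-noise across triplicate slides.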 The note with it: higher = more signal.
Experiment [4] can be described thus: small molecules captured by biotinylated probe aFGF10 – biochemical, small-molecule microarray, fluorescence 635/667, stem cell growth factor project, primary screen (AID 1071).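 Note: score merges 667 nm spot intensity and signal to noise from triplicate slides.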 Particulars: higher = more signal.
Experiment [5] addresses Neurogenic locus notch homolog protein 2 (Homo sapiens) (UniProt Q04721). Briefly: small molecules binding Notch2 protein – biochemical, small-molecule microarray, 635 nm fluorescence, stem cell growth factors, primary screen (AID 1073). Particulars: higher = more signal.
Experiment [6] addresses Pro-neuregulin-1, membrane-bound isoform (Homo sapiens) (UniProt Q02297). Briefly: small molecules binding neuregulin-1 protein – biochemical, small-molecule microarray, fluorescence 635/667, psychiatric disease protein project, primary screen (AID 1075).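 Note: score combines 667 nm spot fluorescence with signal to noise.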 Particulars: NRG1 binding, 635 nm fluorescence, higher = more signal.
Experiment [7] has as its system Neuregulin-1 EGF-like domain. In words: small molecules binding NRG1 EGF domain – biochemical, small-molecule microarray, 635 nm fluorescence, primary screen (AID 1081).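 Note: binding of the protein to compounds printed on small-molecule microarray slides.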 The note with it: higher = more signal.
Experiment [8] can be described thus: FRG1 expression reporter modulators in myotubes – cell-based, C2C12 myotubes, firefly/Renilla luciferase, luminescence, FRG1 inhibition for FSHD, primary screen (AID 1084). Particulars: FRG1 promoter luciferase, higher = more signal, called active from +8 up or from −8 down.
Experiment [9] is described as follows: small molecules captured by biotinylated probe aFST – biochemical, small-molecule microarray, fluorescence 635/667, stem cell growth factor project, primary screen (AID 1086).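 Note: score merges 667 nm fluorescence with signal-to-noise of each printed compound spot.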 Particulars: higher = more signal.
Experiment [10] is described as follows: binders of probe aHhip on microarray, primary screen, stem cell growth factor project, biochemical, small-molecule microarray, fluorescence 635/667 (AID 1087).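 Note: score merges spot fluorescence at 667nm with spot signal to noise ratio.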 The note with it: higher = more signal.
For experiment [11], the system named is PRMT1 (protein arginine N-methyltransferase 1). Briefly: small molecules binding arginine methyltransferase PRMT1 – biochemical, small-molecule microarray, 635 nm fluorescence, primary screen (AID 1088).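 Note: binding of Prmt1 protein to compounds spotted on small-molecule microarray slides.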 The note with it: higher = more signal.
The nature of experiment [12]: growth effects on S. cerevisiae YJM789 – YJM789 clinical isolate, OD600, 24 h, basal, primary screen (AID 1089).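 Note: growth of clinical yeast isolate S. cerevisiae YJM 789 seeded 1000 cells per well; test concentration not given here.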 Particulars: higher = more signal, called active from +8 up or from −8 down.
The nature of experiment [13]: S. pombe growth modifiers, basal conditions – strain 972, OD600, 24 h, no modulator, primary screen (AID 1090).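 Note: basal condition with compound alone and no growth modifier present; test concentration not given here.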 Particulars: S. pombe 972 growth, higher = more signal, called active from +8 up or from −8 down.
Experiment [14] can be described thus: budding yeast growth modifiers under rapamycin – strain BY4716, OD600, 96 h, primary screen (AID 1091). Note: test concentration not given here. Particulars: S. cerevisiae BY4716 + rapamycin, higher = more signal, called active from +8 up or from −8 down.
Experiment [15] has as its target Torsin-1A-interacting protein 2 (Homo sapiens) (UniProt Q8NFQ8). In words: small molecules binding lysate-expressed LULL1 – cell lysate, human LULL1 lysate, 635/667 nm fluorescence, primary screen (AID 1092).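 Note: probe is lysate of COS7 cells overexpressing human LULL1; score merges per-feature 667 nm fluorescence with signal-to-noise.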 Particulars: small-molecule microarray, hLULL1 lysate binding, 635 nm fluorescence; higher = more signal.
Experiment [16] can be described thus: optical density change of DRC41 E. coli – strain DRC41, OD650, 24 h, E. coli filamentation project, primary screen (AID 1093).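 Note: MC1000 strain lacking acrAB efflux and sulA so SOS filamentation is blocked; test concentration not given here.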 The note with it: E. coli DRC41 growth, higher = more signal, called active from +8 up or from −8 down.
The nature of experiment [17]: probe aLefty2 binding to arrayed compounds – biochemical, biotinylated probe, 635/667 nm fluorescence, primary screen (AID 1094).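 Note: score merges spot fluorescence near 667 nm with spot signal-to-noise ratio.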 The note with it: small-molecule microarray, higher = more signal.
Experiment [18] relates to Noggin (protein binding on small-molecule microarray). In words: small molecules binding Noggin protein – biochemical, 635/667 nm fluorescence, primary screen (AID 1095).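 Note: score merges 667 nm feature fluorescence with signal to noise over triplicate slides.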 Particulars: 635 nm fluorescence, higher = more signal.
Experiment [19] deals with Neurogenic locus notch homolog protein 3 (Homo sapiens) (UniProt Q9UM47). Briefly: small molecules binding NOTCH3 protein – biochemical, 635/667 nm fluorescence, primary screen (AID 1096). The note with it: small-molecule microarray, 635 nm fluorescence, higher = more signal.
A short description of experiment [20]: probe aEGFR binding to arrayed compounds – biochemical, biotinylated probe, 635/667 nm fluorescence, primary screen (AID 1097).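 Note: probe is a biotinylated anti-EGFR antibody binding compounds printed on slides; score combines fluorescence near 667 nm and signal to noise of each spot.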 The note with it: small-molecule microarray, higher = more signal.

Molecules are shown by their SMILES. Active and inactive are the calls of the source.

Chain of Pro-neuregulin-1, membrane-bound isoform (Homo sapiens) (Q02297 whole entry, looked up, the tested form may be a part, canonical isoform): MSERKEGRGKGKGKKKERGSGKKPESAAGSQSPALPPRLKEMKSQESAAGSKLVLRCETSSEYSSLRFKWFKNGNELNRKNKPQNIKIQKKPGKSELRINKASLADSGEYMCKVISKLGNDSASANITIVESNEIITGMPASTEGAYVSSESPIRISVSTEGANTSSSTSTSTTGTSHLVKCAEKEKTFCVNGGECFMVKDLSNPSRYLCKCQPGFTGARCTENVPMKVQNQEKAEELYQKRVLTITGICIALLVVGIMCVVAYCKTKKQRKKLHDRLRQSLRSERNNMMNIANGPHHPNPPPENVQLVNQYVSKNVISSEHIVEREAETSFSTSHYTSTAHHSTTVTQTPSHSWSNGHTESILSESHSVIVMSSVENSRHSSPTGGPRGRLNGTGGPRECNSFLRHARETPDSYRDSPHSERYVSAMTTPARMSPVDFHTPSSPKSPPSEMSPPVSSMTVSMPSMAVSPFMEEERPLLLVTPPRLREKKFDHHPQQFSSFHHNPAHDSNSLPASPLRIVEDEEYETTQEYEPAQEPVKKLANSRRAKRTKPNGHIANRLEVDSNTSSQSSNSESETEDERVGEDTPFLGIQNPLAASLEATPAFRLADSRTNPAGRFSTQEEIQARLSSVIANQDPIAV
Chain of Torsin-1A-interacting protein 2 (Homo sapiens) (Q8NFQ8 whole entry, looked up): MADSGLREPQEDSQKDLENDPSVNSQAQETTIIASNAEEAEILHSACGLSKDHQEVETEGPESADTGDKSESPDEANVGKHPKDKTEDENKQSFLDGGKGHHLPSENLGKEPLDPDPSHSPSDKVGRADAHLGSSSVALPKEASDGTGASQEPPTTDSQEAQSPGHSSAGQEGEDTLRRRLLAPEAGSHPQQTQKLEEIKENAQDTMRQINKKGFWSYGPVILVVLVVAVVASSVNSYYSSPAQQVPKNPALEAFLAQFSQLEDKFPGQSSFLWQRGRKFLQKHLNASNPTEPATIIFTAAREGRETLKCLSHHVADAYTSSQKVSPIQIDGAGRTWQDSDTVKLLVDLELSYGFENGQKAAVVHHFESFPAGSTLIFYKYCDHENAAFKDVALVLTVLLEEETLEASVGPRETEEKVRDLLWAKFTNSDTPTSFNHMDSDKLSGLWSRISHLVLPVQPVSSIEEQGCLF
Chain of Neurogenic locus notch homolog protein 2 (Homo sapiens) (Q04721 whole entry, looked up, canonical isoform): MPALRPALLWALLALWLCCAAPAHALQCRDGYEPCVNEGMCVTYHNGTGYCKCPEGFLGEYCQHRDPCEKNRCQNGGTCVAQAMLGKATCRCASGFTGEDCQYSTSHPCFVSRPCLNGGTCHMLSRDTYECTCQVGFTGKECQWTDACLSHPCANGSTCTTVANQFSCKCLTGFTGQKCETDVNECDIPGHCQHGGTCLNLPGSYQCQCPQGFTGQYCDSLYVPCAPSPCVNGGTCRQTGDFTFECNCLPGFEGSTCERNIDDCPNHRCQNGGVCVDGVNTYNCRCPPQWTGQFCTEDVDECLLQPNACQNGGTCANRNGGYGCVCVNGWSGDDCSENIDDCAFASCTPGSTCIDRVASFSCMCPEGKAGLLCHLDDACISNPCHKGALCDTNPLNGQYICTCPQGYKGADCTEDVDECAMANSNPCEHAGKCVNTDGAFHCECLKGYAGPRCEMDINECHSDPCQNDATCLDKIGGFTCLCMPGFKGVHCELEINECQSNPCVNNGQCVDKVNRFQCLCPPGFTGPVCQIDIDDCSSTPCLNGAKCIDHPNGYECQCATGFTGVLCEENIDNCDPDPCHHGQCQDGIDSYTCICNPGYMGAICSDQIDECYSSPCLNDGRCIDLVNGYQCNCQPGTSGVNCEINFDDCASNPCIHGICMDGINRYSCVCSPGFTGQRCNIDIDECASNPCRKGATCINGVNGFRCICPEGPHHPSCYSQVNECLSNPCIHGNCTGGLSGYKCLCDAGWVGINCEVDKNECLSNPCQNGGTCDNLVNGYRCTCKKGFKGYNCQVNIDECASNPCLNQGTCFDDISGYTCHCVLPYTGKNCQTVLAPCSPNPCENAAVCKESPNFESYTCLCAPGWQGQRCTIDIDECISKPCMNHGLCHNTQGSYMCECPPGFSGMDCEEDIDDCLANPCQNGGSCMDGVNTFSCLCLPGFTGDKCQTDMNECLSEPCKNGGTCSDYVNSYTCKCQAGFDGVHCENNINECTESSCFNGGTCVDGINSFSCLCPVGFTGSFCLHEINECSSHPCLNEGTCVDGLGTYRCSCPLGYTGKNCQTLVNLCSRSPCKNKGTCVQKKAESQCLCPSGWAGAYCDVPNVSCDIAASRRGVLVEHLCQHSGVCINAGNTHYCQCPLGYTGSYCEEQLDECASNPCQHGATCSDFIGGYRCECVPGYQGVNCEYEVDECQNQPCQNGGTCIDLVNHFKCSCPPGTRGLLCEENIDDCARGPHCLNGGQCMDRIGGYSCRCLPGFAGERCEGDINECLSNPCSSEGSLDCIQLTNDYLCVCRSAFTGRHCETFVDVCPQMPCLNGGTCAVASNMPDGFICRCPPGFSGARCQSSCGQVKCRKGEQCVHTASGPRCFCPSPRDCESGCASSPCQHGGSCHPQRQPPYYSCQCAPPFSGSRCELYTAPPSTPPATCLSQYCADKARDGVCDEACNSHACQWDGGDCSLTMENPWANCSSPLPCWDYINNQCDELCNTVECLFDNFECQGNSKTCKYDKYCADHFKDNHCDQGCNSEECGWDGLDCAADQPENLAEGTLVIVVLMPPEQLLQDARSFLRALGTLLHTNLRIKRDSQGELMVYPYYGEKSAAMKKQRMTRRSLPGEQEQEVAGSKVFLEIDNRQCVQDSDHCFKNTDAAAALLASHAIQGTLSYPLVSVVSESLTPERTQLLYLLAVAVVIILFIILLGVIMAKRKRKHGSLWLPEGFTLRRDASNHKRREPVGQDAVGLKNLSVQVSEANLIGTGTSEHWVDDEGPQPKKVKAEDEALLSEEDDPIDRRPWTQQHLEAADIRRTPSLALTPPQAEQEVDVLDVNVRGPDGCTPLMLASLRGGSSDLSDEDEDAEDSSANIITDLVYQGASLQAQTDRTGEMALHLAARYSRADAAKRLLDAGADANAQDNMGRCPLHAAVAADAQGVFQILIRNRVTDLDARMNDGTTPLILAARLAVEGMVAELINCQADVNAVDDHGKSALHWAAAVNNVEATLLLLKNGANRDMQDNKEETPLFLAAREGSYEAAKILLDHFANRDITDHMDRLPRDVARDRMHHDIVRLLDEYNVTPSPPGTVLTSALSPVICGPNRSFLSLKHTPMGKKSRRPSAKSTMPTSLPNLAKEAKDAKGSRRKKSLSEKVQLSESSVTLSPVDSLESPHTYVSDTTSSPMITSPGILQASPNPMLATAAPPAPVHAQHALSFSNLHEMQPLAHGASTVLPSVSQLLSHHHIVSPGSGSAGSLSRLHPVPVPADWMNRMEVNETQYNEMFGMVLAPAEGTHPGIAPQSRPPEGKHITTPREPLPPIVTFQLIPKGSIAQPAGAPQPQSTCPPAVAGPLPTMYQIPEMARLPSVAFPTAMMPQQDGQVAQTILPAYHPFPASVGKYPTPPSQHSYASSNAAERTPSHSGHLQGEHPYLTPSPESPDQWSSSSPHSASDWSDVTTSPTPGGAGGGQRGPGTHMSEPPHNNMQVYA

For the compound `O=C1N(Cc2ccccc2)c2ccccc2C[C@@]12N=C(c1ccc(OCCCO)cc1)O[C@H]2c1ccccc1`, the composite z-score was -0.0448 in experiment [1]; 0.0182 in [2]; -0.0129 in [3]; 0.311 in experiment [4]; 0.18 in experiment [5]; 0.909 in experiment [6]. Also, the composite z-score was 1.14 in experiment [7]; -0.238 in experiment [9]; -0.0925 in experiment [10]; 1.55 in experiment [11]; 3.03 in experiment [15]; 0.0686 in experiment [17]. Moreover, the composite z-score in experiment [18] was 0.591; in experiment [19], 1; in experiment [20], -0.178. Besides, the z-score in experiment [8] was -2.64 (inactive); in experiment [12], -0.789 (inactive); in experiment [13], -2.61 (inactive); in [14] it was 3.55 (inactive); in experiment [16], -0.788 (inactive).

For `C=CCNC(=O)[C@H]1[C@@H]2C(=O)O[C@@H](c3ccccc3)[C@@H](c3ccccc3)N2[C@@H](c2ccc(O)cc2)[C@]12C(=O)Nc1ccc(C#CCC(C(=O)OC)C(=O)OC)cc12`, the composite z-score in experiment [1] is -0.102; in [2], -0.0975; in experiment [3], -0.0878; in experiment [4], 0.0813; in experiment [5], 0.136; in experiment [6], 0.0652. Moreover, the composite z-score in experiment [7] is 1.19; in experiment [9] it was 0.0765; in experiment [10], -0.261; in [11], 0.526; in experiment [15] it was 1.13; in [17], -0.0478. The composite z-score in [18] is 0.614; in experiment [19], -0.112; in [20], -0.102. Besides, the z-score in experiment [8] is -0.32 (inactive); in experiment [12] it was 0.357 (inactive); in experiment [13] it was -0.213 (inactive); in experiment [14], -0.836 (inactive); in experiment [16], 1.44 (inactive).

For `COC(=O)[C@@]1(Cc2ccc(F)cc2)[C@H]2c3cc(C(=O)N(C)C)n(Cc4cccc5ccccc45)c3C[C@H]2CN1C(=O)c1ccccc1`, the composite z-score in experiment [1] amounted to 1.84; in experiment [2], 1.71; in experiment [3] it was 0.398; in experiment [4], 1.16; in experiment [5] it was 0.77; in experiment [6], 1.13. Further, the composite z-score is 1.33 in [7]; 0.697 in experiment [9]; 0.727 in [10]; -0.72 in experiment [11]; 4.03 in experiment [15]; 0.323 in [17]. The composite z-score in experiment [18] was -0.192; in experiment [19], -0.0287; in [20], 0.0776. The z-score in [8] was 0.255 (inactive); in experiment [12], 1.43 (inactive); in experiment [13] it was 1.54 (inactive); in experiment [14] it was 2.69 (inactive); in experiment [16], -1.15 (inactive).

With `COc1cc2c(cc1O)C(C)N(Cc1sc3ccccc3c1Cl)CC2` (stereo not given), the composite z-score in experiment [1] was 0.208; in experiment [2] it was -1.01; in experiment [3], -0.17; in experiment [4], -0.563; in experiment [5] it was -0.246; in experiment [6], 0.717. In addition, the composite z-score is 0.343 in [7]; -0.133 in experiment [9]; -0.0994 in experiment [10]; -0.77 in experiment [11]; -0.0038 in experiment [15]; 0.107 in experiment [17]. For the same compound, the composite z-score in experiment [18] is -0.417; in experiment [19] it was -0.88; in experiment [20], -0.2. Besides, the z-score in experiment [8] was 0.541 (inactive); in experiment [12] it was 0.173 (inactive); in [13] it was -12.3 (active); in [14] it was -1.6 (inactive); in experiment [16], 0.566 (inactive).

With `CN1C(=O)C2C=CC(C(O)c3cccs3)N(N(c3ccccc3)c3ccccc3)C2C1=O` (stereo not given), the composite z-score was -0.128 in experiment [1]; -0.493 in [2]; 0.0472 in experiment [3]; 0.272 in experiment [4]; 1.1 in experiment [5]; 1.19 in experiment [6]. The composite z-score in experiment [7] was 1.21; in experiment [9] it was 0.379; in experiment [10], -0.0645; in experiment [11] it was 1.2; in experiment [15] it was 2.62; in experiment [17], 0.0453. The composite z-score in [18] is 0.0625; in experiment [19] it was 0.932; in experiment [20], -0.17. For the same compound, the z-score in [8] was -0.179 (inactive); in experiment [12] it was 1 (inactive); in experiment [13] it was 0.881 (inactive); in experiment [14] it was 0.571 (inactive); in [16], -0.874 (inactive).

The record behind these values is PubChem BioAssay.
